Data on one sequence can be found in publication PMC7862700, “An all-to-all approach to the identification of sequence-specific readers for epigenetic DNA modifications on cytosine”.

Test in all cases: DAPPL (digital affinity profiling via proximity ligation, sequencing); 10 mM Tris-HCl pH 7.5, 50 mM NaCl, 1 mM DTT, 4% glycerol, room temperature, 30 min; GST-TFs on glutathione beads, 16-mer random dsDNA library, 0.1% formaldehyde crosslink after washing; high values mean tight binding
The target of one assay is T1, FLI1 (Homo sapiens, UniProt Q01543 1-452).
T1 sequence: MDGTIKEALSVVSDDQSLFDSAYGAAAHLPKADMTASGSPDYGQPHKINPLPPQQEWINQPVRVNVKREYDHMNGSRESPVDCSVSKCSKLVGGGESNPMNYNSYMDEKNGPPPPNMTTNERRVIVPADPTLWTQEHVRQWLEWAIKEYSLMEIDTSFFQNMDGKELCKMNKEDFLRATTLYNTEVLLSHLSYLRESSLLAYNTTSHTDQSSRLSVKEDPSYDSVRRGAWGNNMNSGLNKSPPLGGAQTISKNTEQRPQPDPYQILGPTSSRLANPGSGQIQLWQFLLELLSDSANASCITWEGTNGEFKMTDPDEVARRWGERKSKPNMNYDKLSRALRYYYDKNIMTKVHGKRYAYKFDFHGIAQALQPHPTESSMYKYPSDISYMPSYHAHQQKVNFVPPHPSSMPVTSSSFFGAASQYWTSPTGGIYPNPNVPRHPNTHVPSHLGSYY
As to conditions: protein: recombinant; tags: N-terminal GST; dsDNA, one strand shown. The method in brief:
(§1)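 Human transcription factors were made in yeast as GST fusions, captured on glutathione beads and barcoded with DNA. With a tag-only sample included, the pool was incubated with 200 nmole of a random double-stranded 16-mer DNA library in Tris/NaCl/DTT/glycerol buffer at room temperature for 30 min, then crosslinked with 0.1% formaldehyde after washing, ligated by proximity, amplified and sequenced. For binding signal, each hexamer's read frequency for a factor is divided by its frequency for the tag-only sample.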

The next assay deals with T2, ELK1 (Homo sapiens, UniProt P19419 1-428).
T2 sequence: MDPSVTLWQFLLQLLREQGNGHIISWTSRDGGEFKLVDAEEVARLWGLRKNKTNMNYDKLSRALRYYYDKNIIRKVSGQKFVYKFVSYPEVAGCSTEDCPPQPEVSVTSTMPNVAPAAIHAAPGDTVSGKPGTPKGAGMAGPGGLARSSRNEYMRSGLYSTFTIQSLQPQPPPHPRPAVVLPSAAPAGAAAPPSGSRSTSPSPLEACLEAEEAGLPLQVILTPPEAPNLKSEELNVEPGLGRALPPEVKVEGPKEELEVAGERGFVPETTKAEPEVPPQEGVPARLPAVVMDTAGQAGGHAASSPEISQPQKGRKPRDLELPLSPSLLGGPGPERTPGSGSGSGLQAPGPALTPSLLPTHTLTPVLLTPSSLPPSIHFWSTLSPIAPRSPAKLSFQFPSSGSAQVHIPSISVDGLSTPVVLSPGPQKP
As to conditions: protein: recombinant; tags: N-terminal GST; dsDNA, one strand shown. In outline: as §1

In the next assay the target is T3, GABPA (Homo sapiens, UniProt Q06546 1-454).
T3 sequence: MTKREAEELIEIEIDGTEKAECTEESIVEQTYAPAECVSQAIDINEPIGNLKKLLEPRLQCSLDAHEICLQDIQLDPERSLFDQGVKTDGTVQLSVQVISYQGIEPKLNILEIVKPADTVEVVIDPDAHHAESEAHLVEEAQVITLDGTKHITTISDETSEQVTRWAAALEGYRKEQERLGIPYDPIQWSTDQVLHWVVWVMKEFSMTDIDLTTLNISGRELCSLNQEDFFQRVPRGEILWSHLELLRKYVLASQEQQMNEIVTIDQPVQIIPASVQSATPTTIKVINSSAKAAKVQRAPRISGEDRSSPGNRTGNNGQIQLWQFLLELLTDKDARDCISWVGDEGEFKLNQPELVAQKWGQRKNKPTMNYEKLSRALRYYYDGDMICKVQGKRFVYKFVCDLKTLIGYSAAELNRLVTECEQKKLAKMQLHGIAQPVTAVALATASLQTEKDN
As to conditions: protein: recombinant; tags: N-terminal GST; dsDNA, one strand shown. In outline:
as §1

In another assay the target is T4, ERG (Homo sapiens, UniProt P11308 1-479).
T4 sequence: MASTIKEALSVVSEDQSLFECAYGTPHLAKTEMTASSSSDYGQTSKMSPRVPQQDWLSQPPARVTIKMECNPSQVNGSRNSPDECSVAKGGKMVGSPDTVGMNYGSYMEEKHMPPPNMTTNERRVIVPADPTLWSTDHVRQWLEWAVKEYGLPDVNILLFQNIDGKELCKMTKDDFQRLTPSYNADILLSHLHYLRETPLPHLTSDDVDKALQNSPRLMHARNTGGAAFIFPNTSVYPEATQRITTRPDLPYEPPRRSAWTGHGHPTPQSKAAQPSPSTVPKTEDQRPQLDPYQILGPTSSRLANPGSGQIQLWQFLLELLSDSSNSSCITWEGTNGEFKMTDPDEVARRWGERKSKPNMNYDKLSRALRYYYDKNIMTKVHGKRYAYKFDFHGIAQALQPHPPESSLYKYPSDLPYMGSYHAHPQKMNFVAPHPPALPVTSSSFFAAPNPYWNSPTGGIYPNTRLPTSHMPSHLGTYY
As to conditions: protein: recombinant; tags: N-terminal GST; dsDNA, one strand shown. In outline: as §1

The target of a further assay is ELF1 (Homo sapiens, UniProt P32519 1-619). The conditions noted are these: protein: recombinant; tags: N-terminal GST; dsDNA, one strand shown. In outline: as §1
The target in the next assay is T5, EHF (Homo sapiens, UniProt Q9NZC4 1-300).
T5 sequence: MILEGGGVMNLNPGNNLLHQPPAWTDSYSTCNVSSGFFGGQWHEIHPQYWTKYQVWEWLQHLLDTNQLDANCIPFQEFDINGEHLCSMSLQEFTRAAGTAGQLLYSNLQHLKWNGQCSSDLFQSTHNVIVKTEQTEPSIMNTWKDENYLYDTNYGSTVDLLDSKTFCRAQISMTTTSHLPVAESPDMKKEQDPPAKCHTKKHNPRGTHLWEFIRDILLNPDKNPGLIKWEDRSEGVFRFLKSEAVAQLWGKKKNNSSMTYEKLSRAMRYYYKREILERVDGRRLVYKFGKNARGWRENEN
As to conditions: protein: recombinant; tags: N-terminal GST; dsDNA, one strand shown. In outline:
as §1

For the next assay, the target named is SPI1 (Homo sapiens, UniProt P17947 1-270). As to conditions: protein: recombinant; tags: N-terminal GST; dsDNA, one strand shown. The method in brief:
as §1

In a further assay the target is SPIB (Homo sapiens, UniProt Q01892 1-262). As to conditions: protein: recombinant; tags: N-terminal GST; dsDNA, one strand shown. In outline: as §1
In another assay the target is T6, ELK3 (Homo sapiens, UniProt P41970 1-407).
T6 sequence: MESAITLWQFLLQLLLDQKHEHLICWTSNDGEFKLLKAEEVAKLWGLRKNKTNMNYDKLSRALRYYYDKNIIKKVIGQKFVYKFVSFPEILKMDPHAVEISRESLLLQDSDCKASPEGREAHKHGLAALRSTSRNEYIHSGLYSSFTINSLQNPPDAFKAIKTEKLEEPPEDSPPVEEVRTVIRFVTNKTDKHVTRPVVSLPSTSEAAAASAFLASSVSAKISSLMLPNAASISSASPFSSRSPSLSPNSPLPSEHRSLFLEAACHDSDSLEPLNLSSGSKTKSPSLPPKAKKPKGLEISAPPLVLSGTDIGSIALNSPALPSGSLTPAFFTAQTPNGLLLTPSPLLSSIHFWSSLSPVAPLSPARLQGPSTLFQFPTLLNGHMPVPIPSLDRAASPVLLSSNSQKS
As to conditions: protein: recombinant; tags: N-terminal GST; dsDNA, one strand shown. In outline: as §1

The target of a further assay is T7, FEV (Homo sapiens, UniProt Q99581 1-238).
T7 sequence: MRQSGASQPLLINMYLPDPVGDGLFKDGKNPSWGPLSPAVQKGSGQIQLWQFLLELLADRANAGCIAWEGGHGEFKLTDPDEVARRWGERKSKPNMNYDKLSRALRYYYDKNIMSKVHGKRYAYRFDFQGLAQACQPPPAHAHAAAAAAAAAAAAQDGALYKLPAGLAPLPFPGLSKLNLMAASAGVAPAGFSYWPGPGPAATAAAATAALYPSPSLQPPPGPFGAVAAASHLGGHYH
The conditions noted are these: protein: recombinant; tags: N-terminal GST; dsDNA, one strand shown. In outline: as §1

For a further assay, the target named is ETV5 (Homo sapiens, UniProt P41161 1-510). The conditions noted are these: protein: recombinant; tags: N-terminal GST; dsDNA, one strand shown. In outline:
as §1

The target of a further assay is HSF1 (Homo sapiens, UniProt Q00613 1-529). As to conditions: protein: recombinant; tags: N-terminal GST; chain copies: 3; dsDNA, one strand shown. In outline: as §1
Another assay addresses T8, SPIC (Homo sapiens, UniProt Q8N5J4 1-248).
T8 sequence: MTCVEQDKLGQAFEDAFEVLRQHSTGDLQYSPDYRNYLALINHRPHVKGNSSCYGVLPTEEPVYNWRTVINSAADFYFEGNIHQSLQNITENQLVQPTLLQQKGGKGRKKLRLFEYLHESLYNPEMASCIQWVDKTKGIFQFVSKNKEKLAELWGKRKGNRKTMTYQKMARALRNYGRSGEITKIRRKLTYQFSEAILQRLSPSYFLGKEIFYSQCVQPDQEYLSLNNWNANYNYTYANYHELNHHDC
The conditions noted are these: protein: recombinant; tags: N-terminal GST; dsDNA, one strand shown. The method in brief:
as §1

A further assay addresses ELF4 (Homo sapiens, UniProt Q99607 1-663). As to conditions: protein: recombinant; tags: N-terminal GST; dsDNA, one strand shown. In outline:
as §1

The target of the next assay is T9, ELK4 (Homo sapiens, UniProt P28324-2 1-405).
T9 sequence: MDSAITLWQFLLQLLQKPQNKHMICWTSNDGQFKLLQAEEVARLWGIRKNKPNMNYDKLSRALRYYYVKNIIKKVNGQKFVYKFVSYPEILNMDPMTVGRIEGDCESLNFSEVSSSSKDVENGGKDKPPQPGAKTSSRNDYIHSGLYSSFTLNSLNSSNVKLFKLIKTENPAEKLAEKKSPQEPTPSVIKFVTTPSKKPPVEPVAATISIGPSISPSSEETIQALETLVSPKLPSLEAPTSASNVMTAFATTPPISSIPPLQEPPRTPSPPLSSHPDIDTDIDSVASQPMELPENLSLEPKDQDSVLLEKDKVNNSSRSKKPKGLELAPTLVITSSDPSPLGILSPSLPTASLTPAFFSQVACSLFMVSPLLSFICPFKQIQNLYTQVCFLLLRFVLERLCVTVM
As to conditions: protein: recombinant; tags: N-terminal GST; dsDNA, one strand shown. In outline: as §1

The next assay addresses T10, ETV2 (Homo sapiens, UniProt O00321 1-342).
T10 sequence: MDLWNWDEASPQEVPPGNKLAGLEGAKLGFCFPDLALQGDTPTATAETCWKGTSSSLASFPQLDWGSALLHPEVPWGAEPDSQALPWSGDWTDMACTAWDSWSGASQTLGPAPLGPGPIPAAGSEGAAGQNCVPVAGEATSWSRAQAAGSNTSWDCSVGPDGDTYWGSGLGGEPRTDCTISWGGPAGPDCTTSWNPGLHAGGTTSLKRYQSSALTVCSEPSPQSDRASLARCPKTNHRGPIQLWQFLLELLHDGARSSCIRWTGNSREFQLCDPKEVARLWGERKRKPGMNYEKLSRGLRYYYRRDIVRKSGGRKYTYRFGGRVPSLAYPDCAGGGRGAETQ
As to conditions: protein: recombinant; tags: N-terminal GST; dsDNA, one strand shown. In outline:
as §1

A further assay deals with T11, ELF3 (Homo sapiens, UniProt P78545 1-371).
T11 sequence: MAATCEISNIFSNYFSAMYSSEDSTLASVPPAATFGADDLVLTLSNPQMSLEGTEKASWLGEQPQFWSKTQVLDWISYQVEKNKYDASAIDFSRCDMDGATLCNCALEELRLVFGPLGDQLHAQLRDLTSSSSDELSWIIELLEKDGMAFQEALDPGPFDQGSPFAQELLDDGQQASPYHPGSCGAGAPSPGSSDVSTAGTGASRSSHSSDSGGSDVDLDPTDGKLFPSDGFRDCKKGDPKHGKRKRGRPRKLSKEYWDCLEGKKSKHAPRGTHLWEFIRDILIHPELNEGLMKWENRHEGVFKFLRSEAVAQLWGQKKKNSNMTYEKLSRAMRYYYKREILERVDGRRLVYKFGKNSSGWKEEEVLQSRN
As to conditions: protein: recombinant; tags: N-terminal GST; dsDNA, one strand shown. In outline: as §1

For a further assay, the target named is CRX (Homo sapiens, UniProt O43186 1-299). As to conditions: protein: recombinant; tags: N-terminal GST; dsDNA, one strand shown. In outline:
as §1

The next assay has as its target ETV1 (Homo sapiens, UniProt P50549 1-477). As to conditions: protein: recombinant; tags: N-terminal GST; dsDNA, one strand shown. The method in brief:
as §1

Sequence of ELF4 (Q99607 whole entry): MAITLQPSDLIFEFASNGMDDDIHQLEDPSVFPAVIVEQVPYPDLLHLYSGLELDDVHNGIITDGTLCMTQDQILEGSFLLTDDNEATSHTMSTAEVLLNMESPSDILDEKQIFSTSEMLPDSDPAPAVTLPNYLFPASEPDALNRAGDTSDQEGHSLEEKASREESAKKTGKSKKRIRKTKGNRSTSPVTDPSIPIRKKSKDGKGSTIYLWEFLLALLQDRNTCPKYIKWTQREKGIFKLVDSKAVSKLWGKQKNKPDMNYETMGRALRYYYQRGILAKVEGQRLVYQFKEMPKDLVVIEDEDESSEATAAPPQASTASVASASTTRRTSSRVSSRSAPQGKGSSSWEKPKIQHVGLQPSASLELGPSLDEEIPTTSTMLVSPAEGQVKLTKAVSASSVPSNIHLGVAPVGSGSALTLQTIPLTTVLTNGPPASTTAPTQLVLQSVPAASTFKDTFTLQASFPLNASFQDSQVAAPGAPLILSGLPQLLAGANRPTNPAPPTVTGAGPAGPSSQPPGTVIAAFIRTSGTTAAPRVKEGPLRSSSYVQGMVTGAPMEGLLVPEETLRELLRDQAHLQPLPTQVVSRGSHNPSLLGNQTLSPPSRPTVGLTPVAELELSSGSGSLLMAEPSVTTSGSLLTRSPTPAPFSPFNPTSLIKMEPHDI
Sequence of ELF1 (P32519 whole entry): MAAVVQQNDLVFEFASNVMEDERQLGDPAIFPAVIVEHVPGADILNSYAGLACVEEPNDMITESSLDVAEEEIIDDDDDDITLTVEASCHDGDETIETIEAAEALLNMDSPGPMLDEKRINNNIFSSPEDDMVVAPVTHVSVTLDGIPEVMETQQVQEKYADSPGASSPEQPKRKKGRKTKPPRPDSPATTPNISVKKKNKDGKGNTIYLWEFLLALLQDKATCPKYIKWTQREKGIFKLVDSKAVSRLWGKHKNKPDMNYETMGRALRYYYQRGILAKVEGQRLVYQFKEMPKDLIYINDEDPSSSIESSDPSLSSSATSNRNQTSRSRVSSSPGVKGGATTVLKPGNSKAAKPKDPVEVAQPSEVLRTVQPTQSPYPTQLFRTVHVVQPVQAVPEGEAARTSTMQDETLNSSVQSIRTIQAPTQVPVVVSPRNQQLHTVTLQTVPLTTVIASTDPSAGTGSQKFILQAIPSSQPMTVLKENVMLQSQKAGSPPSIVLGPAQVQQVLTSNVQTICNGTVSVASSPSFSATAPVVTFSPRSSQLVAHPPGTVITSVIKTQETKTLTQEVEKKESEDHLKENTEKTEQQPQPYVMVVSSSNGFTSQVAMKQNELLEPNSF
Sequence of HSF1 (Q00613 whole entry): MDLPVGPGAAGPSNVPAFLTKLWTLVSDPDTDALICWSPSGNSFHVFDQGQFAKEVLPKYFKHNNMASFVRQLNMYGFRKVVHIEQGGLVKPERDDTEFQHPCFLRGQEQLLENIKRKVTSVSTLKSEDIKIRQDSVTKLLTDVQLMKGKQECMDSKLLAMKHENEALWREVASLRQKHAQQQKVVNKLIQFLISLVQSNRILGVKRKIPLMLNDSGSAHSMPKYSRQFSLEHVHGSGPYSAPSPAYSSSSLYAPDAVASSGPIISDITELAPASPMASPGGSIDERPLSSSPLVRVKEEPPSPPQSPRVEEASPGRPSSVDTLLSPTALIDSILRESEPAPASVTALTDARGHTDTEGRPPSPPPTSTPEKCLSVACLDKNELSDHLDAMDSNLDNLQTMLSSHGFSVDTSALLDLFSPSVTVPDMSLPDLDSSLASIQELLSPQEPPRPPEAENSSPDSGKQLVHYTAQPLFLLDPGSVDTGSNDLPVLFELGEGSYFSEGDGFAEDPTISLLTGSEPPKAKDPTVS
Sequence of ETV1 (P50549 whole entry): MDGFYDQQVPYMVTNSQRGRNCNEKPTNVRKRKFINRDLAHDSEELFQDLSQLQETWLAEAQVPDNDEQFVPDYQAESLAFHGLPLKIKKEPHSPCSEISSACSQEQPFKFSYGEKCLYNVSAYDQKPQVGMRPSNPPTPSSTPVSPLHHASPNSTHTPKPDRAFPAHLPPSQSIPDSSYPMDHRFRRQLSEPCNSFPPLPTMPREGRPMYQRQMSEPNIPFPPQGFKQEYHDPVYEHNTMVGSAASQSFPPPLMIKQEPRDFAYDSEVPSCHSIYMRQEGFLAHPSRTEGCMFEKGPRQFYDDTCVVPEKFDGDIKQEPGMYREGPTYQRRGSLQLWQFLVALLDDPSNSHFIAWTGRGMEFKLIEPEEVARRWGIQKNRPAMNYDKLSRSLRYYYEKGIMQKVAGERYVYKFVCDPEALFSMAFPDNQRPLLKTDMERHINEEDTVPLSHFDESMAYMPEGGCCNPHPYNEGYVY
Sequence of SPIB (Q01892 whole entry): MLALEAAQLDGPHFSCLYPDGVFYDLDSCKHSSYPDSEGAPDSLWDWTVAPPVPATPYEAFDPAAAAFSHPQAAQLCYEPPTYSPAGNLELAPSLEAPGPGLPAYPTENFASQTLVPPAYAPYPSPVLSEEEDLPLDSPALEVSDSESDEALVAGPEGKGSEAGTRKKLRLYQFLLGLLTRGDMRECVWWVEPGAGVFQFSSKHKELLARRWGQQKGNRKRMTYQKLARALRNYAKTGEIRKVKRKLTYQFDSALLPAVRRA
Sequence of CRX (O43186 whole entry): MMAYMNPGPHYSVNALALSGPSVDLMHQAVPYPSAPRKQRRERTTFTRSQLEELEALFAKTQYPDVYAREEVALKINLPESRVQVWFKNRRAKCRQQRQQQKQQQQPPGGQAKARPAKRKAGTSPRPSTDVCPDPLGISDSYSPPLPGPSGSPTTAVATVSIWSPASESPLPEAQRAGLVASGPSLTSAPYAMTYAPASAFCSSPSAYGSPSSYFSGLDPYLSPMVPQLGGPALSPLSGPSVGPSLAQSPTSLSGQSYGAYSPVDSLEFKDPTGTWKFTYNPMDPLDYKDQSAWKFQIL
Sequence of ETV5 (P41161 whole entry): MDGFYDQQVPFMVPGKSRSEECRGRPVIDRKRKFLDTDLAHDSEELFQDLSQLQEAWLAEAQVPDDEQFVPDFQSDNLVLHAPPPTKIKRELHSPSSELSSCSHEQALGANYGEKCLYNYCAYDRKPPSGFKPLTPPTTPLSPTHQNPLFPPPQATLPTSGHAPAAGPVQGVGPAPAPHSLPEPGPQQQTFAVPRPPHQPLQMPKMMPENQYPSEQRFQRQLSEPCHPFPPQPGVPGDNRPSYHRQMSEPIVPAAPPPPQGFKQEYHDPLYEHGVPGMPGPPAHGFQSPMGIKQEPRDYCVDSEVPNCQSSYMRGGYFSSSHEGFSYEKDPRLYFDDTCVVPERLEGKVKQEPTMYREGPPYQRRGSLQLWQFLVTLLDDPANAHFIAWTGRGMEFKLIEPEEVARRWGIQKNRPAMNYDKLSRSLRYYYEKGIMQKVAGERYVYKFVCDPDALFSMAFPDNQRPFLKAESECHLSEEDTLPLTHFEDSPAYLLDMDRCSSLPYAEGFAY

On to CCCACG, for which the binding signal with FLI1 is 1.17 fold enrichment (6-mer frequency, TF over GST control); with ELK1, 1.2 fold enrichment (6-mer frequency, TF over GST control); in the assay with GABPA, 1.26 fold enrichment (6-mer frequency, TF over GST control); with ERG, 1.09 fold enrichment (6-mer frequency, TF over GST control); with ELF1 it was 1.19 fold enrichment (6-mer frequency, TF over GST control); with EHF it was 1.2 fold enrichment (6-mer frequency, TF over GST control). Moreover, the binding signal is 1.08 fold enrichment (6-mer frequency, TF over GST control) in the assay with SPI1; 1.16 fold enrichment (6-mer frequency, TF over GST control) in the assay with SPIB; 1.29 fold enrichment (6-mer frequency, TF over GST control) with ELK3; 1.13 fold enrichment (6-mer frequency, TF over GST control) in the assay with FEV; 1.22 fold enrichment (6-mer frequency, TF over GST control) with ETV5; 1.01 fold enrichment (6-mer frequency, TF over GST control) with HSF1. Besides, the binding signal in the assay with SPIC is 1.22 fold enrichment (6-mer frequency, TF over GST control); in the assay with ELF4, 1.27 fold enrichment (6-mer frequency, TF over GST control); with ELK4 it was 1.25 fold enrichment (6-mer frequency, TF over GST control); with ETV2, 1.01 fold enrichment (6-mer frequency, TF over GST control); with ELF3, 1.21 fold enrichment (6-mer frequency, TF over GST control); with CRX, 1 fold enrichment (6-mer frequency, TF over GST control). Moreover, the binding signal with ETV1 is 1.06 fold enrichment (6-mer frequency, TF over GST control).
